According to the supplement of paper PMC10338343:
± gives the standard deviation.

The sequences below were run on MILI (PIWIL2) piRISC loaded with piRNA #1 (26 nt) (assay: pre-steady-state target cleavage rate (min^-1); guide: piRNA #1 5'p-UGAGGUAGUAGGUUGUAUAGUAUCCA; MIWI and MILI are mouse PIWI proteins and EfPiwi is from a freshwater sponge; tags in brackets are library labels; higher = faster piRNA-guided slicing of the target). Settings: auxiliary factor: 500 nM mouse GTSF1.
Procedure, shortened: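 Three pooled Cleave-'n-Seq trials supplied the data, with k3 capped at 0.0001 min^-1. In each, […] transcribed, DNA-blocked target RNA library and 1 nM active affinity-purified piRISC with one synthetic guide reacted in HEPES–potassium acetate buffer at 33 °C for 0–8 or 0–960 min, with or without 500 nM GTSF1 partner protein. Uncleaved targets were sequenced and normalised to depth and to weakly complementary targets. A burst-and-steady-state fit provided the pre-steady-state cleavage rate.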
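Note: 1 nM active piRISC with 0.1 nM target library at 33 °C single turnover.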

| Sequence | pre-steady-state target cleavage rate |
| --- | --- |
| GGAGACCUAUGAUAUGUACCUAGUUCCUCA | < 0.0001 |
| GGAGACCUAUCUAUACAACCUACAACGUCA | 0.0102 ± 0.004 |
| GGAGACCAUACUAUAGAACCUACUUCCUCA | 0.0428 ± 0.013 |
| GGAGACCUAACUAUACUUCCUACUACCUCA | 0.054 ± 0.011 |
| GGAGACCUAACUAUACAAGCUACUACCACA | 0.309 ± 0.029 |
| GGAGACCUAUCUAUACAACCUAAUACCUCA | 0.0234 ± 0.0057 |
| GGAGACCUUACUAAACAACCUACUAGCUCA | 0.139 ± 0.018 |
| GGAGACCUAUCUAUAGAACCUACUACCACA | 0.0472 ± 0.0098 |
| GGAGACCUAUCUAUACAACCUACAACCUGA | 0.0151 ± 0.0061 |
| GGAGACCUAUGUAAACAACCUACUACCUGA | 0.00535 ± 0.0019 |
| GGAGACCUAAGUAUACUACCUACUACCUCA | 0.0377 ± 0.0069 |
| GGAGACCAUACUAAUGAACCUACUACCUCA | 0.0422 ± 0.011 |
| GGAGACCUAACUAAACAACCUACUACCUGA | 0.0558 ± 0.021 |
| GGAGACCAUACAAUACAACCUACUAGCUCA | 0.181 ± 0.029 |
| GGAGACCUAACUUUACAACGUACUACCUCA | 0.00988 ± 0.0052 |
| GGAGACCUAUGAAUUACAACCUACUACCUCA | 0.00427 ± 0.0021 |
| GGAGACCUAUCUAUACAACCUCCUACCUCA | 0.0185 ± 0.0046 |
| GGAGACCUAUGAUUACAAGCUACUACCACA | 0.0854 ± 0.022 |
| GGAGACCUUACUUUACAACCUACAACCUCA | 0.0873 ± 0.013 |
| GGAGUGGAUACUAAACAACCUACUACCACA | 0.113 ± 0.011 |

| Sequence | pre-steady-state target cleavage rate |
| --- | --- |
| GGAGACCUAUCUAUCAACCUACUACCUCA | 0.0205 ± 0.0047 |
| GGAGACCUAUGAUAUGAACGCUACUACCUCA | < 0.0001 |
| GGAGACCUAUGAUAUCAACCUACUUACCUCA | 0.00342 ± 0.0024 |
| GGAGACCUAUGAUAUGUUCCUACUACCUCG [g2:g12:cont:t1G] | < 0.0001 |
| GGAGACCUAUCUAUACUACCUACAACCUCA | 0.0808 ± 0.009 |
| GGAGACGAUACUAAACAACCUACUAGCUCA | 0.111 ± 0.019 |
| GGAGACCUAUGUAUACAACCUUCAACCUCA | 0.00276 ± 0.0024 |
| GGAGACCUAUGUUUACAACCUACUACCUGA | 0.00584 ± 0.0023 |
| GGAGACCUAUCUUUACUACCUACUACCUCA | 0.0305 ± 0.008 |
| GGAGAGGAUACUAUUCAACCUACUACGUCA | 0.0602 ± 0.0084 |
| GGAGACCUUUACUAUACAACCUACUACCUCA | 0.154 ± 0.012 |
| GGAGACCUAACUAUAGAAGCUACUACCUCA | 0.156 ± 0.029 |
| GGAGACCUAUGUUAUACAACCUACUACCUCA | 0.104 ± 0.01 |
| GGAGACCUAUCUAUACAACCUACUAACCUCA | 0.143 ± 0.014 |
| GGAGAGGAUAGUAUAGAACCUACUACCUCA | 0.0708 ± 0.012 |
| GGAGACCUUACUUUACAACCUACUACCACA | 0.14 ± 0.018 |
| GGAGACCAUACUUUACAACCUACAACCUCA | 0.14 ± 0.018 |
| GGAGACCUAUCUAUACAAGCAACUACCUCA | 0.00953 ± 0.0029 |
| GGAGACCUAUGUAAACAACCUACUACGUCA | 0.00279 ± 0.0027 |
| GGAGACCUAUGAUUCACAACCUACUACCUCA | 0.00321 ± 0.0032 |
